# Changes are numbered by the printed parent chain.
# Legend:
# Assay in all cases: PBM; 200 nM protein, PBS
# Conditions in all cases: dsDNA, one strand shown
# [1] = molecular target: HOXB4 (Homo sapiens, UniProt P17483 148-234)
# [2] = molecular target: HOXB9 (Homo sapiens, UniProt P17482 171-250, T197M)
# [3] = molecular target: T1, SIX6 (Homo sapiens, UniProt O95475 114-200, L167I)
# T1 sequence: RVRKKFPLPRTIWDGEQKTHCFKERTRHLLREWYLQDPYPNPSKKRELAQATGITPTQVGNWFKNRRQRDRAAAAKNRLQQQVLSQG
# [4] = molecular target: T2, SIX6 (Homo sapiens, UniProt O95475 114-200, L143V)
# T2 sequence: T1 sequence with L30V, I54L
# [5] = molecular target: T3, SIX6 (Homo sapiens, UniProt O95475 114-200, H141N)
# T3 sequence: T1 sequence with H28N, I54L
# [6] = molecular target: T4, SIX6 (Homo sapiens, UniProt O95475 114-200, T165P)
# T4 sequence: T1 sequence with T52P, I54L
# [7] = molecular target: T5, SIX6 (Homo sapiens, UniProt O95475 114-200, L167M)
# T5 sequence: T1 sequence with I54M
# [8] = molecular target: T6, SIX6 (Homo sapiens, UniProt O95475 114-200, L143M)
# T6 sequence: T1 sequence with L30M, I54L
# [9] = molecular target: T7, SIX6 (Homo sapiens, UniProt O95475 114-200, L143I)
# T7 sequence: T1 sequence with L30I, I54L
# [10] = molecular target: T8, SIX6 (Homo sapiens, UniProt O95475 114-200, T165G)
# T8 sequence: T1 sequence with T52G, I54L
# [11] = molecular target: HOXB9 (Homo sapiens, UniProt P17482 171-250)
# [12] = molecular target: T9, SIX6 (Homo sapiens, UniProt O95475 114-200, T139Q)
# T9 sequence: T1 sequence with T26Q, I54L
# [13] = molecular target: HOXB4 (Homo sapiens, UniProt P17483 148-234, V174I)
# [14] = molecular target: T10, SIX6 (Homo sapiens, UniProt O95475 114-200, T165A)
# T10 sequence: T1 sequence with T52A, I54L
# [15] = molecular target: T11, SIX6 (Homo sapiens, UniProt O95475 114-200, L167V)
# T11 sequence: T1 sequence with I54V
# [16] = molecular target: T12, SIX6 (Homo sapiens, UniProt O95475 114-200)
# T12 sequence: T1 sequence with I54L
# [17] = molecular target: T13, SIX6 (Homo sapiens, UniProt O95475 114-200, T165I)
# T13 sequence: T1 sequence with T52I, I54L
# [18] = molecular target: HOXB9 (Homo sapiens, UniProt P17482 171-250, R186Q)
# [19] = molecular target: T14, VENTX (Homo sapiens, UniProt O95231 78-163, R121Q)
# T14 sequence: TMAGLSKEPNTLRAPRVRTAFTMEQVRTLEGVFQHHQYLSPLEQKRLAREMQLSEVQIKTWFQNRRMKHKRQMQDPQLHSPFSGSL
# [20] = molecular target: HOXA4 (Homo sapiens, UniProt Q00056 201-287, W262R)
# [21] = molecular target: T15, VENTX (Homo sapiens, UniProt O95231 78-163)
# T15 sequence: T14 sequence with Q44R
# [22] = molecular target: HOXA7 (Homo sapiens, UniProt P31268 116-202)
# [23] = molecular target: T16, VENTX (Homo sapiens, UniProt O95231 78-163, Y115F)
# T16 sequence: T14 sequence with Y38F, Q44R
# [24] = molecular target: HOXB6 (Homo sapiens, UniProt P17509 132-218, K202E)
# [25] = molecular target: HOXA4 (Homo sapiens, UniProt Q00056 201-287, R217L)
# [26] = molecular target: HOXA4 (Homo sapiens, UniProt Q00056 201-287)
# [27] = molecular target: HOXA7 (Homo sapiens, UniProt P31268 116-202, W177C)
# [28] = molecular target: HOXA4 (Homo sapiens, UniProt Q00056 201-287, W262F)
# [29] = molecular target: HOXB6 (Homo sapiens, UniProt P17509 132-218)
# [30] = molecular target: HOXA2 (Homo sapiens, UniProt O43364 129-215, R185T)
# [31] = molecular target: HOXA2 (Homo sapiens, UniProt O43364 129-215, R185K)
# [32] = molecular target: VAX1 (Homo sapiens, UniProt Q5SQQ9 86-172)
# [33] = molecular target: VAX1 (Homo sapiens, UniProt Q5SQQ9 86-172, T142I)
# [34] = molecular target: HOXA2 (Homo sapiens, UniProt O43364 129-215, Y150S)
# [35] = molecular target: HOXA2 (Homo sapiens, UniProt O43364 129-215)
# [36] = molecular target: VAX1 (Homo sapiens, UniProt Q5SQQ9 86-172, K157R)
# [37] = molecular target: HOXC9 (Homo sapiens, UniProt P31274 178-260, K195R)
# [38] = molecular target: HOXC9 (Homo sapiens, UniProt P31274 178-260)
# [39] = molecular target: HOXC9 (Homo sapiens, UniProt P31274 178-260, R193K)
# [40] = molecular target: HOXC10 (Homo sapiens, UniProt Q9NYD6 254-340, K271E)
# [41] = molecular target: HOXC9 (Homo sapiens, UniProt P31274 178-260, R222W)
# Sequence of HOXC9 (Homo sapiens, UniProt P31274 178-260, R222W) (P31274 178-260 R222W): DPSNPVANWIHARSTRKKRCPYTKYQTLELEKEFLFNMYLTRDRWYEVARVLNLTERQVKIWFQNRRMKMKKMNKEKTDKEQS
# Sequence of HOXA4 (Homo sapiens, UniProt Q00056 201-287, W262R) (Q00056 201-287 W262R): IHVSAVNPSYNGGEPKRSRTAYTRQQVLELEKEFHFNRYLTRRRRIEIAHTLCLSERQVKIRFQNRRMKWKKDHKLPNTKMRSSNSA
# Sequence of HOXB4 (Homo sapiens, UniProt P17483 148-234, V174I) (P17483 148-234 V174I): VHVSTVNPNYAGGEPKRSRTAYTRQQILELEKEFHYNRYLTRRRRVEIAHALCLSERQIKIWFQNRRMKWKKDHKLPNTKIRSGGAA
# Sequence of HOXB6 (Homo sapiens, UniProt P17509 132-218, K202E) (P17509 132-218 K202E): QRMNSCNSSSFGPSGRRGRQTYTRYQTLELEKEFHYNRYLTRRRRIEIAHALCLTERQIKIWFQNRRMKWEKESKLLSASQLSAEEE
# Sequence of HOXB4 (Homo sapiens, UniProt P17483 148-234) (P17483 148-234): as the sequence (P17483 148-234 V174I) above, with I27V counted along it
# Sequence of HOXB6 (Homo sapiens, UniProt P17509 132-218) (P17509 132-218): as the sequence (P17509 132-218 K202E) above, with E71K counted along it
# Sequence of HOXB9 (Homo sapiens, UniProt P17482 171-250) (P17482 171-250): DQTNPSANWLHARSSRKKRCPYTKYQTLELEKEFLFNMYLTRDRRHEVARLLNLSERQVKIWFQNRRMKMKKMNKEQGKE
# Sequence of HOXB9 (Homo sapiens, UniProt P17482 171-250, R186Q) (P17482 171-250 R186Q): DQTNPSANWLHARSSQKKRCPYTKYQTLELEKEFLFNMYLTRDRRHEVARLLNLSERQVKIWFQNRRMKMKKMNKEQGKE
# Sequence of HOXA4 (Homo sapiens, UniProt Q00056 201-287) (Q00056 201-287): as the sequence (Q00056 201-287 W262R) above, with R62W counted along it
# Sequence of HOXA4 (Homo sapiens, UniProt Q00056 201-287, W262F) (Q00056 201-287 W262F): as the sequence (Q00056 201-287 W262R) above, with R62F counted along it
# Sequence of HOXB9 (Homo sapiens, UniProt P17482 171-250, T197M) (P17482 171-250 T197M): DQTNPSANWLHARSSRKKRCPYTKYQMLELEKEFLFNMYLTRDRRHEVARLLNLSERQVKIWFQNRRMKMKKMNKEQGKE
# Sequence of HOXA4 (Homo sapiens, UniProt Q00056 201-287, R217L) (Q00056 201-287 R217L): as the sequence (Q00056 201-287 W262R) above, with R17L, R62W counted along it
# Sequence of HOXA7 (Homo sapiens, UniProt P31268 116-202) (P31268 116-202): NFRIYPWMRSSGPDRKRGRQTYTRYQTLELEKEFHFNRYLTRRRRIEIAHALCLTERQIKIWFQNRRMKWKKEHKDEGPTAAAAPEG
# Sequence of HOXA7 (Homo sapiens, UniProt P31268 116-202, W177C) (P31268 116-202 W177C): as the sequence (P31268 116-202) above, with W62C counted along it
# Sequence of VAX1 (Homo sapiens, UniProt Q5SQQ9 86-172, T142I) (Q5SQQ9 86-172 T142I): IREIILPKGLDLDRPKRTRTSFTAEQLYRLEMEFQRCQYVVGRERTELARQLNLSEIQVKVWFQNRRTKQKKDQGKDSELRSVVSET
# Sequence of HOXA2 (Homo sapiens, UniProt O43364 129-215, R185T) (O43364 129-215 R185T): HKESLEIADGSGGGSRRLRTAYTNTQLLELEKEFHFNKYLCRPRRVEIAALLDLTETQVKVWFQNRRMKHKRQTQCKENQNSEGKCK
# Sequence of HOXA2 (Homo sapiens, UniProt O43364 129-215, Y150S) (O43364 129-215 Y150S): as the sequence (O43364 129-215 R185T) above, with Y22S, T57R counted along it
# Sequence of HOXC9 (Homo sapiens, UniProt P31274 178-260, R193K) (P31274 178-260 R193K): as the sequence (P31274 178-260 R222W) above, with R16K, W45R counted along it
# Sequence of HOXA2 (Homo sapiens, UniProt O43364 129-215, R185K) (O43364 129-215 R185K): as the sequence (O43364 129-215 R185T) above, with T57K counted along it
# Sequence of HOXC9 (Homo sapiens, UniProt P31274 178-260) (P31274 178-260): as the sequence (P31274 178-260 R222W) above, with W45R counted along it
# Sequence of HOXC9 (Homo sapiens, UniProt P31274 178-260, K195R) (P31274 178-260 K195R): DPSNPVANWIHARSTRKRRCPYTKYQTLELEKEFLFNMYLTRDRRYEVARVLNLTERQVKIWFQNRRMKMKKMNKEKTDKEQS
# Sequence of HOXC10 (Q9NYD6 254-340 K271E): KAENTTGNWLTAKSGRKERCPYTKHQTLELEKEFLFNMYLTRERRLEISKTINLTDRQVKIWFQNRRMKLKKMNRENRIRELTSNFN
# Sequence of VAX1 (Homo sapiens, UniProt Q5SQQ9 86-172) (Q5SQQ9 86-172): as the sequence (Q5SQQ9 86-172 T142I) above, with I57T counted along it
# Sequence of HOXA2 (Homo sapiens, UniProt O43364 129-215) (O43364 129-215): as the sequence (O43364 129-215 R185T) above, with T57R counted along it
# Sequence of VAX1 (Homo sapiens, UniProt Q5SQQ9 86-172, K157R) (Q5SQQ9 86-172 K157R): as the sequence (Q5SQQ9 86-172 T142I) above, with I57T, K72R counted along it
sequence,measurement,setting,value
GGCCCCCC,binding signal,[1],"7.99 upbm affinity estimate (log intensity, higher = more binding, comparable within an allelic series)"
same,binding signal,[2],"8.33 upbm affinity estimate (log intensity, higher = more binding, comparable within an allelic series)"
same,binding signal,[3],"8.65 upbm affinity estimate (log intensity, higher = more binding, comparable within an allelic series)"
same,binding signal,[4],"8.57 upbm affinity estimate (log intensity, higher = more binding, comparable within an allelic series)"
same,binding signal,[5],"8.65 upbm affinity estimate (log intensity, higher = more binding, comparable within an allelic series)"
same,binding signal,[6],"8.56 upbm affinity estimate (log intensity, higher = more binding, comparable within an allelic series)"
same,binding signal,[7],"8.73 upbm affinity estimate (log intensity, higher = more binding, comparable within an allelic series)"
same,binding signal,[8],"8.77 upbm affinity estimate (log intensity, higher = more binding, comparable within an allelic series)"
same,binding signal,[9],"8.57 upbm affinity estimate (log intensity, higher = more binding, comparable within an allelic series)"
same,binding signal,[10],"8.61 upbm affinity estimate (log intensity, higher = more binding, comparable within an allelic series)"
same,binding signal,[11],"8.39 upbm affinity estimate (log intensity, higher = more binding, comparable within an allelic series)"
same,binding signal,[12],"8.85 upbm affinity estimate (log intensity, higher = more binding, comparable within an allelic series)"
same,binding signal,[13],"7.93 upbm affinity estimate (log intensity, higher = more binding, comparable within an allelic series)"
same,binding signal,[14],"8.73 upbm affinity estimate (log intensity, higher = more binding, comparable within an allelic series)"
same,binding signal,[15],"8.56 upbm affinity estimate (log intensity, higher = more binding, comparable within an allelic series)"
same,binding signal,[16],"8.69 upbm affinity estimate (log intensity, higher = more binding, comparable within an allelic series)"
same,binding signal,[17],"8.78 upbm affinity estimate (log intensity, higher = more binding, comparable within an allelic series)"
same,binding signal,[18],"8.36 upbm affinity estimate (log intensity, higher = more binding, comparable within an allelic series)"
CCATTAAG,binding signal,[1],"13 upbm affinity estimate (log intensity, higher = more binding, comparable within an allelic series)"
same,binding signal,[19],"11.8 upbm affinity estimate (log intensity, higher = more binding, comparable within an allelic series)"
same,binding signal,[20],"10.5 upbm affinity estimate (log intensity, higher = more binding, comparable within an allelic series)"
same,binding signal,[21],"12.3 upbm affinity estimate (log intensity, higher = more binding, comparable within an allelic series)"
same,binding signal,[22],"11.6 upbm affinity estimate (log intensity, higher = more binding, comparable within an allelic series)"
same,binding signal,[23],"11.5 upbm affinity estimate (log intensity, higher = more binding, comparable within an allelic series)"
same,binding signal,[24],"9.89 upbm affinity estimate (log intensity, higher = more binding, comparable within an allelic series)"
same,binding signal,[25],"11.8 upbm affinity estimate (log intensity, higher = more binding, comparable within an allelic series)"
same,binding signal,[13],"13.6 upbm affinity estimate (log intensity, higher = more binding, comparable within an allelic series)"
same,binding signal,[26],"13.7 upbm affinity estimate (log intensity, higher = more binding, comparable within an allelic series)"
same,binding signal,[27],"8.82 upbm affinity estimate (log intensity, higher = more binding, comparable within an allelic series)"
same,binding signal,[28],"11.3 upbm affinity estimate (log intensity, higher = more binding, comparable within an allelic series)"
same,binding signal,[29],"12 upbm affinity estimate (log intensity, higher = more binding, comparable within an allelic series)"
ACTAATGA,binding signal,[1],"13.4 upbm affinity estimate (log intensity, higher = more binding, comparable within an allelic series)"
same,binding signal,[19],"12.1 upbm affinity estimate (log intensity, higher = more binding, comparable within an allelic series)"
same,binding signal,[20],"10.8 upbm affinity estimate (log intensity, higher = more binding, comparable within an allelic series)"
same,binding signal,[21],"12.7 upbm affinity estimate (log intensity, higher = more binding, comparable within an allelic series)"
same,binding signal,[23],"12 upbm affinity estimate (log intensity, higher = more binding, comparable within an allelic series)"
same,binding signal,[30],"13.3 upbm affinity estimate (log intensity, higher = more binding, comparable within an allelic series)"
same,binding signal,[25],"12.2 upbm affinity estimate (log intensity, higher = more binding, comparable within an allelic series)"
same,binding signal,[13],"14 upbm affinity estimate (log intensity, higher = more binding, comparable within an allelic series)"
same,binding signal,[31],"13.6 upbm affinity estimate (log intensity, higher = more binding, comparable within an allelic series)"
same,binding signal,[26],"14.1 upbm affinity estimate (log intensity, higher = more binding, comparable within an allelic series)"
same,binding signal,[32],"13.5 upbm affinity estimate (log intensity, higher = more binding, comparable within an allelic series)"
same,binding signal,[33],"13.3 upbm affinity estimate (log intensity, higher = more binding, comparable within an allelic series)"
same,binding signal,[34],"10.9 upbm affinity estimate (log intensity, higher = more binding, comparable within an allelic series)"
same,binding signal,[28],"12.3 upbm affinity estimate (log intensity, higher = more binding, comparable within an allelic series)"
same,binding signal,[35],"12.9 upbm affinity estimate (log intensity, higher = more binding, comparable within an allelic series)"
same,binding signal,[36],"13.3 upbm affinity estimate (log intensity, higher = more binding, comparable within an allelic series)"
CCTACAGG,binding signal,[1],"7.69 upbm affinity estimate (log intensity, higher = more binding, comparable within an allelic series)"
same,binding signal,[2],"8.54 upbm affinity estimate (log intensity, higher = more binding, comparable within an allelic series)"
same,binding signal,[24],"9 upbm affinity estimate (log intensity, higher = more binding, comparable within an allelic series)"
same,binding signal,[11],"8.25 upbm affinity estimate (log intensity, higher = more binding, comparable within an allelic series)"
same,binding signal,[13],"7.75 upbm affinity estimate (log intensity, higher = more binding, comparable within an allelic series)"
same,binding signal,[18],"8.25 upbm affinity estimate (log intensity, higher = more binding, comparable within an allelic series)"
same,binding signal,[29],"8.98 upbm affinity estimate (log intensity, higher = more binding, comparable within an allelic series)"
ACCATTAA,binding signal,[1],"13.1 upbm affinity estimate (log intensity, higher = more binding, comparable within an allelic series)"
same,binding signal,[2],"10.1 upbm affinity estimate (log intensity, higher = more binding, comparable within an allelic series)"
same,binding signal,[20],"10.6 upbm affinity estimate (log intensity, higher = more binding, comparable within an allelic series)"
same,binding signal,[37],"12.7 upbm affinity estimate (log intensity, higher = more binding, comparable within an allelic series)"
same,binding signal,[22],"11.7 upbm affinity estimate (log intensity, higher = more binding, comparable within an allelic series)"
same,binding signal,[24],"10.1 upbm affinity estimate (log intensity, higher = more binding, comparable within an allelic series)"
same,binding signal,[25],"12 upbm affinity estimate (log intensity, higher = more binding, comparable within an allelic series)"
same,binding signal,[11],"11.8 upbm affinity estimate (log intensity, higher = more binding, comparable within an allelic series)"
same,binding signal,[13],"13.7 upbm affinity estimate (log intensity, higher = more binding, comparable within an allelic series)"
same,binding signal,[38],"12.7 upbm affinity estimate (log intensity, higher = more binding, comparable within an allelic series)"
same,binding signal,[39],"12.6 upbm affinity estimate (log intensity, higher = more binding, comparable within an allelic series)"
same,binding signal,[26],"14 upbm affinity estimate (log intensity, higher = more binding, comparable within an allelic series)"
same,binding signal,[40],"11.9 upbm affinity estimate (log intensity, higher = more binding, comparable within an allelic series)"
same,binding signal,[18],"11.6 upbm affinity estimate (log intensity, higher = more binding, comparable within an allelic series)"
same,binding signal,[41],"10.9 upbm affinity estimate (log intensity, higher = more binding, comparable within an allelic series)"
same,binding signal,[27],"8.92 upbm affinity estimate (log intensity, higher = more binding, comparable within an allelic series)"
same,binding signal,[28],"11.4 upbm affinity estimate (log intensity, higher = more binding, comparable within an allelic series)"
same,binding signal,[29],"12 upbm affinity estimate (log intensity, higher = more binding, comparable within an allelic series)"
GCTCGTTA,binding signal,[1],"11.4 upbm affinity estimate (log intensity, higher = more binding, comparable within an allelic series)"
same,binding signal,[19],"10.1 upbm affinity estimate (log intensity, higher = more binding, comparable within an allelic series)"
same,binding signal,[13],"11.6 upbm affinity estimate (log intensity, higher = more binding, comparable within an allelic series)"
